Not all results are given here.
aSyn UTR act – Activators working through SNCA 5'UTR binding (MLPCN); alpha-synuclein 5'UTR reporter, activators screen; activity score, % (tested at 7.5 µM), hits read low; 300,000 compounds, 7.1% hits; AID 1814; in the data active = activity score below about -60%
Hits are given with their value; - = inactive.

SMILES	aSyn UTR act
CC1=NN(c2ccccc2)C(=O)/C1=C\c1cc(C)n(-c2ccccc2)c1C	-82
CC(C)OC(=O)/C(=C/c1ccc2c(c1)c1ccccc1n2C)NC(=O)c1ccccc1	-146
C=CCn1c(COc2ccc(OC)cc2)nc2ccccc21	-75
COc1ccc(NC(=O)Nc2ccc(F)c(Cl)c2)cc1	-140
CCOC(=O)c1c2c(n(C)c1C)C(=O)C(=O)c1ccc(Br)cc1-2	-
CCN(C(=O)c1ccco1)c1nnc(-c2cccnc2)s1	-137
CC(=O)c1cccc(NC(=O)N2CCc3ccccc3C2)c1	-171
Cc1nc(N)sc1-c1csc(N(C)c2ccc(O)cc2)n1	-127
Cc1ccc(O)c(NC(=S)NC(=O)/C=C/c2ccco2)c1	-170
Cc1ccc(-c2nc(C(=O)NCCCN3CCOCC3)cc3c2[nH]c2ccccc23)cc1	-65
CCOc1ccc(/C=N/N(C)c2ccccc2)cc1OC	-250
COCCCNC(=S)Nc1ccc(C)cc1[N+](=O)[O-]	-75
NC(=O)c1sc2nc(-c3ccccc3)ccc2c1N	-73.1
COc1ccccc1OCc1cc(C(=O)N2CCCC(OCc3cccnc3)C2)no1 (configuration not stated)	-134
C[n+]1cn(/N=C/c2ccccc2)c2ccccc21	-87
CN(C)S(=O)(=O)c1ccc(C(=O)Nc2nc3ccccc3[nH]2)cc1	-109
Cc1c(-c2nc(-c3cccnc3)no2)cccc1[N+](=O)[O-]	-80.9
Cc1c(C(=O)Nc2ccccc2F)cnn1-c1ccccc1	-163
COc1ccc(C2CC(c3ccc4ccccc4c3OC(C)=O)=NN2C(C)=O)cc1 (configuration not stated)	-203.1
O=C(NCc1cccs1)c1ccc(N2CCCC2=O)cc1	-106
CCN(CC)CCCNc1nc2ccccc2c2nc(-c3ccncc3)nn12	-280.7
c1ccc(-c2cc3ccccc3[nH]2)cc1	-139
O=C(Nc1ccc2c(c1)OCCO2)NC1(C(F)(F)F)Oc2ccccc2O1	-
CN1C(=C2C(=O)OC(C)(C)OC2=O)Sc2ccccc21	-79
COc1ccc(C(=O)NNC2=Nc3cccc4cccc2c34)cc1	-
SMILES	aSyn UTR act
CCN1CCN(Cc2ccc(NC(=O)Nc3ccc(OC)cc3)cc2)CC1	-74
CCOc1ccc(NC(=O)c2ccccc2O)cc1	-66
COC(=O)C1=C(C)Nc2ccc(C)cc2S1	-64
O=C(NCC(=O)N1CCN(c2ccccc2O)CC1)c1cccs1	-63
Cc1coc2c1C(=O)C(=O)c1c-2ccc2c1CCCC2(C)C	-
Cc1cc(/C(N)=N/OC(=O)c2cccc(Cl)c2)no1	-193
Nc1nc(NC(=O)c2ccccc2)nn1-c1ccccc1	-71
Cc1cccnc1NC(=S)Nc1ccc(F)cc1F	-74
O=C1C=C(NCCN2CCOCC2)C(=O)c2cnccc21	-
CCCCC(=O)Nc1cnc(NC(=O)c2cccs2)cc1C	-127
N/C(Cc1cccc2ccccc12)=N\OC(=O)Cc1cccs1	-117
O=C(Nc1nnc(S(=O)(=O)N2CCCCCC2)s1)c1ccccc1	-65
C/C(CC(=O)Nc1ccc(F)cc1)=N\NC(=O)c1ccccn1	-63.5
CCCc1ccc(C(=O)/C=C/N(C)C)cc1	-126.2
COc1ccc(NC(=O)c2ccc(C)o2)c([N+](=O)[O-])c1	-102
CCSc1nnc(-c2c[nH]c3ccccc23)o1	-103.9
COc1ccc2nc(NC(=O)CSc3ccccc3)sc2c1	-128
O=C(/C=C/c1ccccc1)NCc1ccco1	-72.2
CC(=O)OCc1nc2ccccc2s1	-136.1
COc1ccccc1C(=O)Nc1ccc2c(c1)OCCO2	-124.3
O=C(O)c1ccc(N/N=C/c2ccc(OC(=O)c3ccccc3Cl)cc2)cc1	-
COC(=O)c1ccnc(SCC(=O)c2ccccc2)c1	-117.5
Cc1cccc(OCC2=NS(=O)(=O)c3ccccc3N2)c1	-93
O=C(Nc1ccc(Cl)cc1)c1sccc1-n1cccc1	-66
CNC(C)C#Cc1ccc2oc3cccc(OC)c3c(=O)c2c1 (configuration not stated)	-128
SMILES	aSyn UTR act
COc1ccc(C2C(C#N)=C(N)Nc3nc4ccccc4n32)cc1 (configuration not stated)	-179
CC1=NN(c2ccccc2)C(=O)/C1=C\c1cn(CCC#N)nc1-c1ccc(Cl)cc1	-85
Cc1csc(NC(=S)NC(=O)c2ccccc2)n1	-179
COc1ccc(C(=O)Nc2nc3c(s2)Cc2cc(OC)ccc2-3)cc1	-108.7
CCCc1nc2oc3ccccc3c(=O)c2c(=O)n1-c1ccccc1	-153.3
O=c1c(C=NCCN2CCNCC2)c(-c2ccccc2)[nH]n1-c1ccc([N+](=O)[O-])cc1	-93.9
CCc1ccc(N(C(=O)c2csnn2)C(C(=O)NC(C)(C)C)c2ccccn2)cc1 (configuration not stated)	-102
CN(C)/N=C/c1ccc(N2CCOCC2)cc1	-96
CCCCN=C1NN=C(c2cccc([N+](=O)[O-])c2)CS1	-68
O=C(Nc1ncccc1O)c1ccc2c(c1)OCCO2	-222
CC(C)/C=N/Nc1nc(-c2ccc(Br)cc2)cs1	-141.3
COc1ccc(/C=N/NC(=O)Cc2cccs2)cc1	-70
CCC1S/C(=N/C(=O)NC2CCCCC2)NC1=O (configuration not stated)	-86.0
O=C(Nc1ccc(Oc2cccnc2)cc1)c1ccccc1F	-114.7
CCCOC(=O)Nc1nc2ccccc2o1	-99
CCOC(=O)c1cccc(OS(=O)(=O)Cc2ccccc2)c1	-63
O=C(Nc1cccnc1)c1ccc(CSc2ccccc2)cc1	-114.8
O=C1NC(=S)N/C1=C/C=C/c1ccccc1	-92
Cc1ccc(Nc2nc3ccccc3[nH]2)nc1	-219.9
COc1cc(C(=O)Nc2ccc3c(c2)nc(C)n3C)cc(OC)c1OC	-92
Cn1cccc1C(=O)N/N=C/c1c(Cl)cccc1Cl	-99.9
C(=C\c1cccc2ccccc12)/c1nnc(-c2cccs2)o1	-69
O=C(Nc1ccccc1)c1ccc(-c2ccc(Br)cc2)o1	-93
CN(C)CCSc1nnc(-c2ccccc2)o1	-71
CCC(C)NC(=O)Cc1c(C)c2cc3c(cc2oc1=O)OC(C)(C)CC3 (configuration not stated)	-118
SMILES	aSyn UTR act
COC(=O)c1c(NC(=O)c2ccc(C)o2)sc2c1CCCCC2	-184
Cc1ccc(N2CS(=O)(=O)/C(=C/N(C)C)C2=O)cc1	-108
O=C(Nc1nc2ccccc2[nH]1)c1cccc(Cl)c1	-151.1
Cc1cc(C(=O)COC(=O)c2ccc3c(c2)OCO3)c(C)n1CC1CCCO1 (configuration not stated)	-68
Cn1c(CCNC(=O)c2cccs2)nnc1SCC(=O)Nc1nc(-c2ccccc2)cs1	-73
Cc1ccc(C(=O)NCCc2nnc(SCC(=O)Nc3nc(-c4ccccc4)cs3)n2C)cc1	-65
O=C(Nc1nc2ccccc2s1)Nc1ccc([N+](=O)[O-])cc1Cl	-99
CCC(=O)N1CCN(c2ccc(NC(=O)c3ccco3)cc2)CC1	-94
COC(=O)Cc1ccc(NC(=O)c2cccs2)cc1	-159
Clc1ccc(CSc2nncn2-c2ccc3c(c2)OCCO3)cc1	-
O=C(NCc1cccs1)c1nc2c(nnn2Cc2ccccc2Cl)c(=O)[nH]1	-
O=C(COc1ccccc1)Nc1ccc2c(c1)nc1n2CCOC1	-85.1
CC(=O)c1c(C)[nH]c(C(=O)Nc2cccc(S(=O)(=O)N(C)C)c2)c1C	-153
CCN(CC)C(=S)SCC(=O)c1ccc(F)cc1	-133
C=CCNC(=S)NNC(=O)COc1ccc2cc(Br)ccc2c1	-157
Cc1ccccc1NC(=O)N1CCc2ccccc2C1	-79.8
CCC(=O)Nc1ccc(NC(=S)NC(=O)/C=C/c2ccccc2)cc1	-62
CCc1ccc(NC(=O)c2cnn(-c3ccccc3)c2C)cc1	-83
CC1(C(=O)N2CCN(Cc3ccccc3Cl)CC2)CC1(Cl)Cl (configuration not stated)	-71
CCOC(=O)c1ccc(NC(=O)C(CC)CC)cc1	-98.4
